Assay results: PubChem BioAssay (EPA / NIEHS)
Active and inactive are the calls of the source. The calls were made as follows: active = hit-call score of the fitted dose curve at least 0.9, where 1 is the maximum; inconclusive = response in the unintended direction; inactive = score below 0.9.

Tested on: SERPINA7 (gene 6906)
Assay: CCTE_GLTED_hTBG: CCTE's human Thyroxine-binding Globulin (TBG) Inhibition Assay, Great Lakes Toxicology and Ecology Division (GLTED) Lab (AID 2284343);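 also: active chemicals lower fluorescence versus DMSO baseline by displacing probe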
Procedure: CCTE_GLTED_hTBG is a cell-free, single-readout assay designed to test the chemicals' ability to displace T4 from the human thyroxine-binding globulin (TBG) protein. TBG is incubated in presence of test chemical for 2 hours during which disrupting chemicals displace ANSA from the TBG protein. Results read fluorescence at 380 excitation and 475 emission.CCTE_GLTED_hTBG is the assay component measured from the CCTE_GLTED_hTBG assay. It is designed to make measurements of fluorescent polarization, using a form of binding reporter, as detected with Fluorescence signals by Fluorescence technology.Data from the assay component CCTE_GLTED_hTBG was analyzed at the assay endpoint CCTE_GLTED_hTBG in the positive analysis fitting direction relative to DMSO as the negative control and baseline of activity. Using a type of binding reporter, loss-of-signal activity can be used to understand a chemical's ability to displace T4 from thyroxine-binding globulin. To generalize the intended target to other relatable targets, this assay endpoint is annotated to the 'transporter' intended target family, where the subfamily is 'hormone carrier protein'.
Human transthyretin (TTR) assay, developed at Great Lakes Toxicology and Ecology Division (GLTED) within the EPA's Center for Computational Toxicology and Exposure (CCTE), is designed to test the chemicals' ability to displace T4 from the TTR protein. TTR (0.5uM) is incubated in presence of test chemical for 2 hours during which disrupting chemicals displace ANSA from the TTR protein. Results read fluorescence at 380 excitation and 475 emission.

Row | Structure (SMILES) | AC50
1 | Nc1ccc(S(=O)(=O)c2ccc(N)cc2)cc1 | 50 µM (active)
2 | Cc1cc(NC(=O)C(=O)O)cc(C)c1Oc1ccc(O)c2c1CCC2 | 0.667 µM (active)
3 | COc1ccc2c(c1)c(CC(=O)O)c(C)n2C(=O)c1ccc(Cl)cc1 | 1.71 µM (active)
4 | Cc1cccc(Nc2cc(Cl)nc(SCC(=O)O)n2)c1C | 22 µM (active)
5 | C=CCOC(=O)c1ccccc1C(=O)OCC=C | 19.5 µM (active)
6 | COc1cc(S(=O)(=O)O)c(C)cc1N=Nc1c(O)ccc2cc(S(=O)(=O)O)ccc12 | 35 µM (active)
7 | CCCCC(CC)COC(=O)CC(C(=O)OCC(CC)CCCC)S(=O)(=O)O (stereo unspecified) | 1.95 µM (active)
8 | CC(=O)Oc1ccccc1C(=O)O | 22.8 µM (active)
9 | Oc1ccc2ccccc2c1N=Nc1ccccc1 | 22.2 µM (active)
10 | Cc1ccc(C)c(O)c1C | 33.1 µM (active)
11 | CCOC(=O)C(C)(C)Oc1ccc(Cl)cc1 | 24.9 µM (active)
